CHT allo act: allosteric activators of human choline transporter CHT. Q9GZV3. CHT-expressing cells, membrane potential dye, choline EC20; active compounds read high; LV-AA mutant CHT in HEK293 cells. B-score at 10 µM. actives 0.49% (n = 310,000). AID 488977;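 active = initial fluorescence not abnormally high and integrated response B-score, plate-corrected, over 3 SD above library mean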
CHT block: inhibits the human high affinity choline transporter; B-score at 10 µM; actives 0.86% (n = 310,000); AID 488975; CHT-expressing cells, membrane potential dye, choline response; active compounds read low;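 active = B-score over 3 SD under the library average, and starting fluorescence ratio not unusually high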;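 also: choline stimulus applied at its EC90 after an EC20 pre-addition; B-score computed on integrated fluorescence ratio after choline addition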
TAG inh: triacylglycerol accumulation inhibition; H9c2 cells, Nile Red lipid (TAG) fluorescence; cells loaded with 200 µM oleic acid; inhibition, % at 12.5 µM; actives 0.66% (n = 230,000);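 active = pattern-corrected inhibition of lipid staining of at least 50% with the nuclear-stain viability signal not falling by more than 50%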;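 also: 0% = DMSO wells and 100% = triacsin C control wells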
Kir21 inh: blocks the mouse Kir2.1 inward-rectifier potassium channel; P35561; AID 1672; B-score at 10 µM; actives 0.85% (n = 310,000); HEK293-Kir2.1, FluxOR thallium flux fluorescence; active compounds read low;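 active = fluorescence ratio B-score at or below minus 3 SD of library scores, with starting-brightness B-score within 2 SD, cut at about -4.2 in these data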;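 also: channel flux triggered by added potassium and thallium sulfate stimulus; B-score of peak minus minimum fluorescence over baseline after thallium stimulus; more negative B-score means stronger Kir2.1 block with less thallium influx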
Target sequence (P35561 whole entry, looked up): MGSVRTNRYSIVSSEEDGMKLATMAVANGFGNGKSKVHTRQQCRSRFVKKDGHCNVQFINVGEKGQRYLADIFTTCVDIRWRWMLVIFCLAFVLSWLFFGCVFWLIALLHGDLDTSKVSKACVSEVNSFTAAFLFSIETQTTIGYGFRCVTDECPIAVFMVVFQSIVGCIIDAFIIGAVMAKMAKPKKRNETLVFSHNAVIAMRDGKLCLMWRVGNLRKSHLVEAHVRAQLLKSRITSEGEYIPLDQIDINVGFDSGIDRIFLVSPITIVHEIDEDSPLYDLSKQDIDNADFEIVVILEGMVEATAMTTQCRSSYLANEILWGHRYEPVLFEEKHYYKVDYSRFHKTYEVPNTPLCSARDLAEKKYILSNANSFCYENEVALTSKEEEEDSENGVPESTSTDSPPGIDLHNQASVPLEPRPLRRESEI
* = called active by the depositor; i = inactive; nt = no result shown; ! = a repeat was not active. This is a sample that favours compounds with a hit; in the whole collection about 2% have one here.

SMILES	CHT allo act	CHT block	TAG inh	Kir21 inh
COc1ccc(-c2[nH]ncc2CNC(C)c2ccccc2Cl)cc1F (stereo unspecified)	i	i	5	-7.3*
Cc1ncc([N+](=O)[O-])n1CC(=O)Nc1cc(Cl)ccc1Cl	i	i	nt	-0.31
COc1ccc(-n2c(CCc3ccccc3)nnc2SCC(=O)NCc2ccccc2)cc1	i	i	1	-4.9*
CC(c1ccccc1C(O)(c1ccccc1)c1ccccc1)N(C)C (stereo unspecified)	i	i	nt	-6.2*
O=[N+]([O-])c1ccc(-c2nc(C(Cl)Cl)c3ccccc3n2)cc1	i	i	112*	-0.77
Cc1cc(C(=O)OCC(=O)NC2(C#N)CCCCC2)c(C)o1	nt	nt	14	nt
CSc1ccccc1OC1CCN(Cc2ccccc2)CC1	i	i	nt	-13*
CCCn1cc(SCC(=O)NCc2ccc3c(c2)OCO3)c2ccccc21	i	i	-9	0.47
Cn1c(-c2ccc3c(c2)OCO3)cnc1NCc1ccc(Cl)cc1	i	i	nt	-11*
COc1ccc(Cl)cc1NC(=O)CN(C)C(=O)Cc1ccc2c(c1)CCC2	i	i	36	-4.8*
O=C1OCC2=C1C(c1ccc(F)cc1)c1cc3c(cc1N2)OCCO3 (stereo unspecified)	nt	nt	60*	nt
Cc1ccc(NC(=O)CSc2nnc(COc3ccccc3F)n2N)cc1S(=O)(=O)N1CCOCC1	nt	nt	-2	nt
O=C(CSc1nncn1-c1cccnc1)N(c1ccccc1)c1ccccc1	i	i	-4	-1.3
COc1cccc(/C=N/Nc2cc(N3CCOCC3)ncn2)c1O	i	i	71*	0
CCOc1cc(CNC2CCCC2)c(Cl)cc1OCC(=O)Nc1ccccc1	i	i	17	-4.5*
C/C(=N\NC(=O)c1c(C)nc2ccccn12)c1ccc(C(C)(C)C)cc1	i	i	nt	1.1
CCn1cc(C(=O)O)c(=O)c2cnc(N3CCNCC3)nc21	11*	i	nt	-0.07
CC1Cc2ccccc2N1C(=O)Cn1cnc2c1c(=O)n(C)c(=O)n2C (stereo unspecified)	i	i	9	-0.4
Cc1noc(C)c1CSCC(=O)OCc1nnc(-c2ccc([N+](=O)[O-])cc2)o1	nt	nt	6	nt
CCN(CC(=O)Nc1ccc(NC(C)=O)cc1)C(=O)c1ccc2c(c1)OCO2	nt	nt	5	nt
CN[C@@H]1CC[C@H](c2ccc(Cl)c(Cl)c2)c2ccccc21	i	i	nt	-5.8*
CSc1ccccc1NC(=O)CSCc1ccccc1Br	i	i	-24	-5.3*
COc1ccc(C(=O)NCC2(N3CCCCC3)CCCCC2)cc1S(=O)(=O)N(C)C	i	i	nt	0.84
COc1ccc(/C=C/C(=O)NCCCN2CCCC2)cc1	i	i	nt	1.8
CCN1CCC(O)(/C=C/c2ccc(C(C)C)cc2)C(C(=O)/C=C/c2ccc(C(C)C)cc2)C1 (stereo unspecified)	nt	nt	66*	nt
SMILES	CHT allo act	CHT block	TAG inh	Kir21 inh
C[C@@H]1C(NC(=O)c2ccccc2)CC2CC1C2(C)C (stereo partly specified)	i	-5*	nt	1.8
O=C(N/N=C/c1ccccc1O)c1ccncc1	i	i	-20	-0.07
CN(C)CCn1c(=O)n(-c2ccc(F)cc2)c(=O)c2c3c(sc21)CCCCC3	i	i	0	1.8
CC1CN(c2ccc([N+](=O)[O-])c(NCCOc3ccccc3)c2)CCN1 (stereo unspecified)	i	i	nt	-5.1*
CC(C)n1c(SCc2ccccc2F)nc2c1c(=O)n(C)c(=O)n2C	i	i	-62	-4.6*
O=C(c1ccc(CN2CCc3ccccc3C2)cc1)N1CCCCC1	i	i	2	-2
CCc1cc(CC)c(/C=N/NC(N)=O)c(CC)c1	i	i	4	-7.3*
O=[N+]([O-])c1ccc(Sc2cccc[n+]2[O-])c2nonc12	nt	nt	102*	-6.3*
Cc1cccc(NC(=O)CNC(=O)c2cc(S(=O)(=O)N(C)C)ccc2N2CCCC2)c1C	nt	nt	2	nt
CN1CCC(Oc2ccc(Sc3ccccc3)cc2)CC1	i	i	nt	-7.5*
O=S(=O)(NC1CCCCC1Oc1ccccc1)c1ccccc1 (stereo unspecified)	i	i	-13	-5.4*
CCCCCCCNC(=O)C1(CC2CC(c3cccc(Br)c3)=NO2)CCNCC1 (stereo unspecified)	i	i	134	-11*
Cc1ccc2cc3cc(C(=O)NCCCN4CCCC4)oc3nc2c1	i	i	nt	0.83
O=[N+]([O-])c1cccc(/C=N/Nc2ccccn2)c1	i	i	nt	-0.26
Cc1onc(-c2ccccc2)c1C(=O)N/N=C/c1cc2c(cc1Br)OCO2	i	i	nt	0.66
COc1ccc(C(OCC(O)CNCCc2ccccc2)c2ccc(OC)cc2)cc1 (stereo unspecified)	i	i	nt	-6.7*
Cc1cc(O)c(C(C)C)cc1NS(=O)(=O)c1ccccc1	i	i	14	-6.8*
CCc1cc(/C(Cc2csc(C)n2)=N/O)c(O)cc1O	i	i	-10	-4.4*
CC1CCN(CCOc2ccc(C(=O)c3ccccc3)cc2)CC1	i	i	-11	-3.5
CCOC(=O)Cn1c2ccc(C)cc2c2nc(C)sc21	i	i	-5	-0.03
NCC1CC2c3ccccc3C1c1ccccc12 (stereo unspecified)	i	i	nt	-1
Cc1ccccc1N1CCN(C2CCCN(C(=O)c3cc[n+]([O-])cc3)C2)CC1 (stereo unspecified)	i	i	nt	-1.9
CCC(=O)c1ccc(OCC(O)CNCCc2ccc(Cl)cc2)cc1 (stereo unspecified)	i	i	nt	-3
CNCc1ccccc1Sc1ccc(O)c(O)c1	i	i	nt	-6.5*
Cc1ccc(NC(=O)CSCC(=O)Nc2ccccc2N2CCCCC2)cc1	i	i	-2	-2.1
SMILES	CHT allo act	CHT block	TAG inh	Kir21 inh
COCCN(C(=O)COC(=O)CNC(=O)c1ccc(C)cc1)c1c(N)n(Cc2ccccc2)c(=O)[nH]c1=O	nt	nt	14	nt
COc1ccc(OCc2n(CC(=O)OC3CC(C)CCC3C(C)C)c3ccccc3[n+]2C)cc1 (stereo unspecified)	i	i	39	-9.9*
OC(CNCCC(c1ccccc1)c1ccccc1)COc1ccccc1 (stereo unspecified)	i	i	7	-6.5*
Cc1cc(Cl)ccc1OC(C)C(=O)NCCCCc1ccccc1 (stereo unspecified)	i	i	nt	-3.7
Cc1ccccc1CSc1nnc(-c2ccco2)n1Cc1ccco1	i	i	nt	-8.2*
CSc1nc(SCC(=O)NC(c2ccccc2)c2ccccc2)c2c3c(sc2n1)CN(C)CC3	i	i	nt	-0.07
Cc1ccc(-c2csc3nc4c5ccccc5c(NCCCN(C)C)nn4c(=O)c23)cc1	i	i	59*	-0.74
CCCCCCCCCCCCCCCC[n+]1ccccc1	nt	nt	54*!	nt
